This passage reports Potency and outcome results from PubChem BioAssay (NCATS).

Records with an inconclusive call do not appear. Activity calls are given as the source filed them. Unless noted, calls come from the whole dose curve.

A short description of experiment [1]: Primary qHTS for Huh7 cytotoxicity: counterscreen for inhibitors of MERS-S pseudotyped particle cell entry (AID 1479147).
A short description of experiment [2]: Primary qHTS for inhibitors of MERS-S pseudo-typed particle cell entry (AID 1479149). Note: nearly all actives have a fitted effect of over 60% in size.
The nature of experiment [3]: Primary qHTS for Vero E6 cytotoxicity: counterscreen for inhibitors of SARS-S pseudo-typed particle cell entry (AID 1479150).
Experiment [4] is described as follows: Primary qHTS for inhibitors of La Crosse Virus (LACV) - induced cell death in SH-SY5Y cells (AID 1508616; active = well fitted inhibition curve with a large enough effect;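 note: top concentration of the series differs between compounds; higher means more rescue of cells from virus-induced death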). An outline of the steps:
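Cytopathicity rescue screen: compounds pinned onto SH-SY5Y cells, which are then infected with LACV (MOI 0.01) and held 6 days at 37C. Percent activity is scaled between infected DMSO control and uninfected DMSO control.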

A short description of experiment [5]: Confirmatory qHTS for VERO E6 Cytotoxicity Assay: Counterscreen for SARS-CoV-2 CPE Assay (AID 1508605). Note: series mostly up to about 20 µM; nearly all actives have a fitted effect of over 60% in size. On the technique in general: Quantitative high-throughput screening tests each substance at several concentrations.
Experiment [6] in a line: Confirmatory qHTS for activators (rescue) of SARS-CoV-2 Cytopathic Effect (CPE) (AID 1508606). Note: potency is the fitted concentration of half-maximal effect; nearly all actives have a fitted effect of over 70% in size. The conditions noted are these: Vero E6 SARS-CoV-2 CPE rescue, viability luminescence.

As for `CCOP(=S)(OCC)Oc1ccc2c(C)c(Cl)c(=O)oc2c1`, the Potency result in experiment [1], in experiment [2] and in experiment [3] was “inactive” in each case. In experiment [4], the compound was classed as inactive.

Consider `C[C@@H]1CC2=CC(=O)CC[C@@H]2[C@H]2CC[C@@]3(C)[C@@H](CC[C@]3(C)O)[C@@H]21`, for which the Potency entry in experiment [1] and in experiment [3] was “inactive” each time. The outcome in experiment [4] was inactive.

In the case of `O=C(OCc1ccccc1)c1ccccc1`, the Potency result in experiment [1] and in experiment [3] was “inactive” throughout.

On to `COP(=S)(OC)SCN1C(=O)c2ccccc2C1=O`, for which the Potency entry in experiment [1], in experiment [2] and in experiment [3] was “inactive” each time. In experiment [4], the compound was classed as inactive.

Turning to `Oc1ccc(Cl)c2cccnc12`, the Potency entry in experiment [2] and in experiment [3] was “inactive” throughout.

Turning to `CN(c1nccc(=O)[nH]1)C1CCN(c2nc3ccccc3n2Cc2ccc(F)cc2)CC1`, the Potency result in experiment [1] and in experiment [3] was “inactive” in each case.

Take `C[C@]12CC[C@H]3[C@@H](CC[C@@]45O[C@H]4C(O)=C(C#N)C[C@]35C)[C@H]1CC[C@H]2O`: the Potency result in experiment [1] and in experiment [3] was “inactive” in each case. Moreover, in experiment [4], the compound was called inactive.

`CC(C)(C)CC(C)(C)c1ccc(OCCOCC[N+](C)(C)Cc2ccccc2)cc1`: the Potency result in experiment [1] and in experiment [3] was “inactive” in each case.

Regarding `CCN(CC)CC#CCOC(=O)C(O)(c1ccccc1)C1CCCCC1` (configuration not stated), the Potency entry in experiment [1] and in experiment [3] was “inactive” in each case.

For the compound `CC(=O)[C@H]1CC[C@H]2[C@@H]3C=CC4=CC(=O)CC[C@@]4(C)[C@@H]3CC[C@]12C`, the Potency entry in experiment [1] and in experiment [3] was “inactive” throughout.

Take `CN1C(=O)NC(=O)C(C)(C2=CCCCC2)C1=O` (configuration not stated): the Potency result in experiment [1], in experiment [2] and in experiment [3] was “inactive” each time. Further, the outcome in experiment [4] was inactive.

With `N#Cc1ccc2c(c1)N(CCCN1CCC(O)CC1)c1ccccc1S2`, the Potency result in experiment [1], in experiment [3] and in experiment [5] was “inactive” in each case. Further, in experiment [6], the Potency is 11.2 µM (active).

For `Cc1ccc(Nc2nccc(N(C)c3ccc4c(C)n(C)nc4c3)n2)cc1S(N)(=O)=O`, the Potency entry in experiment [1] and in experiment [3] was “inactive” each time.

`CN1CCN(C(c2ccccc2)c2ccc(Cl)cc2)CC1` (configuration not stated): the Potency entry in experiment [1], in experiment [3] and in experiment [5] was “inactive” in each case.

In the case of `NC(N)=NS(=O)(=O)c1ccc(N)cc1`, the Potency result in experiment [1] and in experiment [3] was “inactive” in each case.

In the case of `O=C(O[C@H]1CN2CCC1CC2)N1CCc2ccccc2[C@@H]1c1ccccc1`, the Potency result in experiment [1] and in experiment [3] was “inactive” each time.

As to `C=CCN1C[C@H](C(=O)N(CCCN(C)C)C(=O)NCC)C[C@@H]2c3cccc4[nH]cc(c34)C[C@H]21`, the Potency result in experiment [1] and in experiment [3] was “inactive” in each case.

For the compound `O=c1[nH]c(=O)n([C@H]2C[C@H](O)[C@@H](CO)O2)cc1F`, the Potency entry in experiment [2] and in experiment [3] was “inactive” in each case.

As for `CCOC(=O)C1=C(COCCN)NC(C)=C(C(=O)OC)C1c1ccccc1Cl` (configuration not stated), the Potency entry in experiment [1], in experiment [2], in experiment [3] and in experiment [5] was “inactive” throughout.

With `CN1CCN(CCC=C2c3ccccc3Sc3ccc(S(=O)(=O)N(C)C)cc32)CC1`, in experiment [2], the Potency entry was “inactive”.
